In PubChem BioAssay AID1159580 (chemical genetic matrix, 2015):
Where “and” joins values, the source holds several entries; their conditions need not be identical. Equal values may be shown once. In all, about 5,500 compounds went through this assay and about 2,000 (36%) were called active. Roughly 18% stayed inconclusive and do not appear here. Cut-off read from the data, not from the text of the source: active = normalized growth mostly below about 0.91 (no sharp cut-off); inconclusive = no clear call, values can overlap the other calls; inactive = mostly above about 0.92. Some of the results follow.

Assay: chemical genetic growth profiling, strain panel (AID 1159580);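 note: tested at 20 µM; growth read once vehicle control cultures reached saturation at 30 °C; 1 = growth at the plate median or of vehicle wells; lower values mean less growth of the strain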
Details: S. cerevisiae deletion strains, growth OD

Measured: normalized growth

CCN(CC)CCOc1ccc(/C(=C(\Cl)c2ccccc2)c2ccccc2)cc1
0.0616 (active) and 0.946 (inactive): locus YJL095W, strain BCK1, stronger effect = lower value
0.0542 (active) and 0.924 (inactive): locus YHR030C, strain SLT2, stronger effect = lower value
inactive: locus YHR079C, strain IRE1, stronger effect = lower value 0.945 | locus YIL125W, strain kgd1, stronger effect = lower value 0.983 | locus YJR066W, strain TOR1, stronger effect = lower value 0.982
active: locus YAL013W, strain DEP1, stronger effect = lower value 0.0553 | locus YAL021C, strain ccr4, stronger effect = lower value 0.064 | locus YAL026C, strain drs2, stronger effect = lower value 0.0617 | locus YAL030W, strain snc1, stronger effect = lower value 0.076 | locus YBL061C, strain skt5, stronger effect = lower value 0.0714 | locus YBR009C, strain hhf1, stronger effect = lower value 0.0875 | locus YBR021W, strain FUR4, stronger effect = lower value 0.089 | locus YBR023C, strain chs3, stronger effect = lower value 0.0792 | locus YBR171W, strain sec66, stronger effect = lower value 0.17 | locus YBR229C, strain ROT2, stronger effect = lower value 0.0488 | locus YBR231C, strain swc5, stronger effect = lower value 0.0847 | locus YBR279W, strain paf1, stronger effect = lower value 0.265 | locus YCL011C, strain gbp2, stronger effect = lower value 0.0699 | locus YCL016C, strain dcc1, stronger effect = lower value 0.203 | locus YCL029C, strain bik1, stronger effect = lower value 0.0627 | locus YCL069W, strain vba3, stronger effect = lower value 0.11 | locus YCR088W, strain abp1, stronger effect = lower value 0.107 | locus YDL005C, strain med2, stronger effect = lower value 0.11 | locus YDL035C, strain GPR1, stronger effect = lower value 0.0517 | locus YDL040C, strain nat1, stronger effect = lower value 0.479 | locus YDL074C, strain BRE1, stronger effect = lower value 0.0809 | locus YDL101C, strain DUN1, stronger effect = lower value 0.0611 | locus YDL185W, strain tfp1, stronger effect = lower value 0.124 | locus YDL192W, strain arf1, stronger effect = lower value 0.0614 | locus YDR001C, strain nth1, stronger effect = lower value 0.216 | locus YDR069C, strain doa4, stronger effect = lower value 0.0706 | locus YDR101C, strain arx1, stronger effect = lower value 0.0624 | locus YDR137W, strain rgp1, stronger effect = lower value 1.41 [resistant] | locus YDR159W, strain sac3, stronger effect = lower value 0.105 | locus YDR162C, strain NBP2, stronger effect = lower value 0.0484 | locus YDR195W, strain ref2 0.235 | locus YDR297W, strain sur2, stronger effect = lower value 0.0942 | locus YDR318W, strain mcm21, stronger effect = lower value 0.0641 | locus YDR334W, strain swr1, stronger effect = lower value 0.0931 | locus YDR335W, strain msn5, stronger effect = lower value 0.093 | locus YDR388W, stronger effect = lower value 0.055 | locus YDR392W, strain spt3, stronger effect = lower value 0.0803 | locus YDR502C, strain sam2, stronger effect = lower value 0.0655 | locus YEL003W, strain gim4, stronger effect = lower value 0.133 | locus YEL037C, strain rad23, stronger effect = lower value 0.099 | locus YEL061C, strain CIN8 (second series), stronger effect = lower value 0.3 | locus YEL061C, strain CIN8, stronger effect = lower value 0.0516 | locus YER015W, strain faa2, stronger effect = lower value 0.143 | locus YER016W, strain bim1, stronger effect = lower value 0.218 | locus YER110C, stronger effect = lower value 0.0804 | locus YER111C, strain swi4, stronger effect = lower value 0.529 | locus YER155C, strain BEM2 (second series), stronger effect = lower value 0.851 | locus YER155C, strain BEM2, stronger effect = lower value 0.0653 | locus YER167W, strain BCK2, stronger effect = lower value 0.0512 | locus YFR010W, strain ubp6, stronger effect = lower value 0.0804 | locus YGL078C, strain dbp3, stronger effect = lower value 0.919 | locus YGL086W, strain mad1, stronger effect = lower value 0.0596 | locus YGL167C, strain pmr1, stronger effect = lower value 0.244 | locus YGL173C, strain kem1, stronger effect = lower value 0.497 | locus YGL227W, strain vid30, stronger effect = lower value 0.144 | locus YGL240W, strain doc1, stronger effect = lower value 0.228 | locus YGL248W, strain PDE1, stronger effect = lower value 0.0492 | locus YGL253W, strain hxk2, stronger effect = lower value 0.0662 | locus YGR135W, strain pre9, stronger effect = lower value 0.069 | locus YGR252W, strain gcn5, stronger effect = lower value 0.178 | locus YHR013C, strain ard1, stronger effect = lower value 0.134 | locus YHR027C, strain rpn1, stronger effect = lower value 0.109 | locus YHR079C, strain IRE1 (second series), stronger effect = lower value 0.0584 | locus YHR094C, strain hxt1, stronger effect = lower value 0.0617 | locus YHR129C, strain ARP1, stronger effect = lower value 0.0567 | locus YHR142W, strain chs7, stronger effect = lower value 0.08 | locus YHR200W, strain rpn10, stronger effect = lower value 0.0639 | locus YIL066C, strain RNR3, stronger effect = lower value 0.0508 | locus YIL073C, strain SPO22, stronger effect = lower value 0.106 | locus YIR030C, strain dcg1, stronger effect = lower value 0.0601 | locus YJL092W, strain hpr5, stronger effect = lower value 0.193 | locus YJL095W, strain BCK1 (second series), stronger effect = lower value 0.0616 | locus YJL115W, strain asf1, stronger effect = lower value 0.262 | locus YJL129C, strain trk1, stronger effect = lower value 0.158 | locus YJL134W, strain LCB3, stronger effect = lower value 0.0524 | locus YJL154C, strain vps35, stronger effect = lower value 0.095 | locus YJL164C, strain tpk1, stronger effect = lower value 0.0775 | locus YJL166W, strain qcr8, stronger effect = lower value 0.0887 | locus YJL168C, strain set2, stronger effect = lower value 0.0577 | locus YJL187C, strain SWE1 (second series), stronger effect = lower value 0.0519 | locus YJR043C, strain POL32, stronger effect = lower value 0.064
